# In all, about 340,000 compounds went through this assay and about 1,000 (0.29%) were called active. No stated cut-off is given here; in the data, inconclusive means inhibition above about 29% without an active follow-up result; inactive means below that. These entries were drawn from the full list. Results with a measured potency or affinity are listed apart.
# Molecular target: Genome polyprotein (Dengue virus type 2 (strain 16681-PDK53)) (UniProt P29991)
# Test: flavivirus cap methylation enzyme inhibition – biochemical, confirmation dose response, primary screen (AID 588689)
# Settings: Dengue-2 NS5 methyltransferase capping enzyme assay, at 25 µM, stronger effect = higher value
# Chain of Genome polyprotein (Dengue virus type 2 (strain 16681-PDK53)) (P29991 whole entry, looked up): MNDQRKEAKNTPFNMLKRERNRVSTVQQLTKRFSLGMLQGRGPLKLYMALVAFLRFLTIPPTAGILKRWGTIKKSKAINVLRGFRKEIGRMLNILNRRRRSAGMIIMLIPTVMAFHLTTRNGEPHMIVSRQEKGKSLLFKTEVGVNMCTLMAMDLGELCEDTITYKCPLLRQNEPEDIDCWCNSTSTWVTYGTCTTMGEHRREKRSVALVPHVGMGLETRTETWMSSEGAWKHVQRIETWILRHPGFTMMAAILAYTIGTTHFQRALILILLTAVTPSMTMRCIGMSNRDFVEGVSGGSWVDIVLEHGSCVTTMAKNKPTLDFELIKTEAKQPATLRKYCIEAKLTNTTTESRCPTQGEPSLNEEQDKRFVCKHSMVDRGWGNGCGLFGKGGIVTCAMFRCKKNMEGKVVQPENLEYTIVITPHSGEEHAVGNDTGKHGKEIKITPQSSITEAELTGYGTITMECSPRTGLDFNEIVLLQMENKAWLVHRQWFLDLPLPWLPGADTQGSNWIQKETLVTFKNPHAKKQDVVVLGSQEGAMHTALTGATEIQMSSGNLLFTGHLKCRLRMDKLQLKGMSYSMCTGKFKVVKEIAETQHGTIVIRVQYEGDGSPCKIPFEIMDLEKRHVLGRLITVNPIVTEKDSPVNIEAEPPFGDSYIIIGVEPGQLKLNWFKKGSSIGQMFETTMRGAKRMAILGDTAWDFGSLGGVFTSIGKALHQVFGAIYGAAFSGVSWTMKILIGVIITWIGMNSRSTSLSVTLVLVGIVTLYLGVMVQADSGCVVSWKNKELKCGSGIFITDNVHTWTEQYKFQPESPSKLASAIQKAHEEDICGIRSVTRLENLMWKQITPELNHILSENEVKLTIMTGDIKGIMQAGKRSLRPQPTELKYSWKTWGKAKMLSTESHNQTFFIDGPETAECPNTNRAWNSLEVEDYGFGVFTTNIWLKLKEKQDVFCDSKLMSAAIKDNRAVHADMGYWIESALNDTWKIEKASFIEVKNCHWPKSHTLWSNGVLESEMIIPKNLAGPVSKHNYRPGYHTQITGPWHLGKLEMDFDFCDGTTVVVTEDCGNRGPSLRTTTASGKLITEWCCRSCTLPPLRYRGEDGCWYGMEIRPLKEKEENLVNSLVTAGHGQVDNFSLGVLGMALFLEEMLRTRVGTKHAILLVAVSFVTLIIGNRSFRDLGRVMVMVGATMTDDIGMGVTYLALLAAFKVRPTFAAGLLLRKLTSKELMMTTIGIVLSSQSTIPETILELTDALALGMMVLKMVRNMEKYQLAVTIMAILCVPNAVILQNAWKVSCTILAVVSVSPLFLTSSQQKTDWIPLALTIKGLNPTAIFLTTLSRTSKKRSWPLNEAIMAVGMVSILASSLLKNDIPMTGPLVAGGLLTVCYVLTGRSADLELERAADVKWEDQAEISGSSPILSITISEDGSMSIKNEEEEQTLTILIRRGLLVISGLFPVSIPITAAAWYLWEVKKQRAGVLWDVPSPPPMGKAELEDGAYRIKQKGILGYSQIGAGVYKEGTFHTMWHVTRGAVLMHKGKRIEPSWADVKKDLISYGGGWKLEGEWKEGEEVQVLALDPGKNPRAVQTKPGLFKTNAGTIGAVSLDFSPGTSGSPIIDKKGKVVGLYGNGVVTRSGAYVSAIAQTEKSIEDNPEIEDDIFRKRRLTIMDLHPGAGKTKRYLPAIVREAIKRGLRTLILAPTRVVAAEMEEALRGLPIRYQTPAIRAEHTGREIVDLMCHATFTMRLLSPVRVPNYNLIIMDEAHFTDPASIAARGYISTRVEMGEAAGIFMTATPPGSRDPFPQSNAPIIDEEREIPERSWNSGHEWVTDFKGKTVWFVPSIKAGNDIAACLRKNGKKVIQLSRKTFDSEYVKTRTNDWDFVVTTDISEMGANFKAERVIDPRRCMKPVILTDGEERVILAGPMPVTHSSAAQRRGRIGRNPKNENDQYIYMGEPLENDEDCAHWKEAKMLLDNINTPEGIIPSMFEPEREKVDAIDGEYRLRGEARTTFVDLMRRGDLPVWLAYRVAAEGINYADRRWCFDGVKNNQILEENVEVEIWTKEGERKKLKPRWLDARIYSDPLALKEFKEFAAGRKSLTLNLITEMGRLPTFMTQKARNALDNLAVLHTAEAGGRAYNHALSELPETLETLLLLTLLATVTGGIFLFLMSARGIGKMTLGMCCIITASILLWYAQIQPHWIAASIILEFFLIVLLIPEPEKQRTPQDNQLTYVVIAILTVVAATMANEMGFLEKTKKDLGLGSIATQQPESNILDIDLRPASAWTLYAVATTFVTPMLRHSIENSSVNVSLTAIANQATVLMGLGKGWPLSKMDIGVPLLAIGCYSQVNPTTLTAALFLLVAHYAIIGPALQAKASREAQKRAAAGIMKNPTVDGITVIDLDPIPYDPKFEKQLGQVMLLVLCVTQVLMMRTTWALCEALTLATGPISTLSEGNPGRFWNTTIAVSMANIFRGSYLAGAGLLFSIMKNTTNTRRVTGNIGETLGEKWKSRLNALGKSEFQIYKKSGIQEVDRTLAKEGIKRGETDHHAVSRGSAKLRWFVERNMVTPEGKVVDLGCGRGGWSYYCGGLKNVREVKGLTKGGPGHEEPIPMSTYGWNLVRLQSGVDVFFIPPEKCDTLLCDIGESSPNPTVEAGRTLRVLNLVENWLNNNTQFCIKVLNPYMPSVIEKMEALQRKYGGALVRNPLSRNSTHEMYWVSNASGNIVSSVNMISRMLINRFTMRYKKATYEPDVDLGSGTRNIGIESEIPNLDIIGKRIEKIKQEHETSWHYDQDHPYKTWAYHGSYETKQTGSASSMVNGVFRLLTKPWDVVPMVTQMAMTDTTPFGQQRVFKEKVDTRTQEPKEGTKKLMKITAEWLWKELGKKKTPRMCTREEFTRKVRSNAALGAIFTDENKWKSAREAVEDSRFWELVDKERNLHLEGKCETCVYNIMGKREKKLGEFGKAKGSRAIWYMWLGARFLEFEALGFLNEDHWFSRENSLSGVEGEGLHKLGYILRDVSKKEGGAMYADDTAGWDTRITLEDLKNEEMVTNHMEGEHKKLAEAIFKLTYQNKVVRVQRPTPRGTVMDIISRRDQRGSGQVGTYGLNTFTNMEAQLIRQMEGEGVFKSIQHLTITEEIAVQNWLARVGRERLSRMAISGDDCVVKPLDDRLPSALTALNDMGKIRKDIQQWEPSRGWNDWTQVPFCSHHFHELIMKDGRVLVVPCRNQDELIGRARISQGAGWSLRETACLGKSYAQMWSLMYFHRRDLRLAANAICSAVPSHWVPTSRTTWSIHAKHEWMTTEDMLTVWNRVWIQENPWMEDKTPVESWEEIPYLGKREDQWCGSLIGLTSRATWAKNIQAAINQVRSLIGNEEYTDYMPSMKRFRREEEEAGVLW
Structure (SMILES),inhibition,inhibition (measured here: pilot screen replicate inhibition) [%]
CN1C(=O)C(C)(C)c2cc(S(=O)(=O)NCc3ccc(Cl)cc3)ccc21,0% (inactive),–
O=C(O)c1cc(=O)c2c(Cl)cc(Cl)cc2[nH]1,-1.47% (inactive),–
O=C(O)/C(=C\c1ccccc1)c1ccccc1,-3.95% (inactive),–
COc1ccc(C(=O)Nc2ccc3nc(N4CCOCC4)sc3c2)cc1OC,-1.84% (inactive),–
c1csc(-c2cc(N3CCCCC3)c3ccccc3n2)c1,-2.61% (inactive),–
O=c1c2ccccc2nc(/C=C/c2ccc([N+](=O)[O-])cc2)n1CCCO,-2.58% (inactive),–
Cc1cnc(=O)[nH]c1SCc1ccc([N+](=O)[O-])cc1,9.19% (inactive),–
CCOC(=O)N1CCC(NC(=O)c2cc3sccc3n2CC)CC1,-4.86% (inactive),–
CCN(CC)c1ccc(/C=N/Nc2cccc(C)c2)c(O)c1,7.27% (inactive),–
Cc1cccc(N/N=C/c2ccccc2O)c1,-8.43% (inactive),–
Oc1c(Br)cc(Br)cc1/C=N/Nc1ccc(Cl)nn1,7.11% (inactive),–
Oc1cccc(/C=N/NC(=S)Nc2cccnc2)c1O,-2.88% (inactive),–
Oc1ccc(/C=N/Nc2ccc(Cl)nn2)cc1O,2.61% (inactive),–
Oc1ccc(/C=N/NC(=S)Nc2cccnc2)c(O)c1,-3.64% (inactive),–
COc1ccc(CCC(=O)N2CCN(C3CCCCC3)CC2)cc1,-7.21% (inactive),–
CC(=O)N1CCN(Cc2nc3cc(NC(=O)c4ccccc4C)ccc3n2C)CC1,-0.69% (inactive),–
Cc1cc2ncn(C3CC(O)C(CO)O3)c2cc1C (stereo not given),2.33% (inactive),–
COc1ccc(-c2nn(-c3ccccc3)cc2/C=N/NC(=O)c2cccc(S(=O)(=O)Nc3ccccc3OC)c2)cc1,-3.64% (inactive),–
C=CCc1cccc2cc(C(=O)N3CCN(C(=O)c4ccccc4)CC3)c(=O)oc12,-4.98% (inactive),–
C[C@@H]1CN([C@@H](C)CO)S(=O)(=O)c2ccc(Br)cc2O[C@H]1CN(C)C(=O)c1ccncc1,-4.96% (inactive),–
CC(C)CN(CC(C)C)c1ccc(/C=N/n2cnnc2)cc1[N+](=O)[O-],-1.82% (inactive),–
O=C1c2ccccc2C(=O)N1/N=C/c1ccc(Oc2ccc([N+](=O)[O-])cn2)cc1,-2.91% (inactive),–
O=C(c1ccc(N2CCOCC2)c([N+](=O)[O-])c1)N1CCN(c2ccccc2)CC1,-9.43% (inactive),–
COc1ccc(N2CCN(C(=O)c3ccccc3)CC2)c([N+](=O)[O-])c1,0% (inactive),–

Structure (SMILES),inhibition,inhibition (measured here: pilot screen replicate inhibition) [%]
O=C1NC(=S)N/C1=C\c1cccc([N+](=O)[O-])c1,2.76% (inactive),–
O=C1NC(=O)/C(=C\c2ccc(Oc3ccc([N+](=O)[O-])cn3)cc2)S1,10.2% (inactive),–
Cc1ccc(/C=C2\NC(=S)NC2=O)cc1[N+](=O)[O-],3.12% (inactive),–
CN(C)c1ccc(/C=N/NC(N)=S)cc1[N+](=O)[O-],-11.3% (inactive),–
COc1ccc(NC(=O)C2CCCN(C(=O)c3ccc(Cl)cc3)C2)cc1S(=O)(=O)N(C)C (stereo not given),-6.34% (inactive),–
CCOc1ccc(NC(=O)c2ccc3c(c2)N(Cc2ccc(F)cc2)C(=O)CS3=O)cc1 (stereo not given),-7.95% (inactive),–
COCCN(C(=S)Nc1ccc(Cl)cc1OC)C1CCN(C(C)=O)CC1,-5.17% (inactive),–
Cc1cc2c(cc1S(=O)(=O)N1CCOCC1)NC(=O)CO2,-0.83% (inactive),–
COc1ccc(S(=O)(=O)NCC2CCCO2)cc1NC(=O)c1ccc(Cl)cc1 (stereo not given),-0.72% (inactive),–
C[C@@H]1CN([C@H](C)CO)C(=O)c2cc(NS(=O)(=O)c3cn(C)cn3)ccc2O[C@H]1CN(C)C(=O)Nc1ccccc1,-1.59% (inactive),–
Cc1ccc(C(=O)NC(=S)Nc2ccc(N3CCOCC3)cc2)c(C)c1,-1.43% (inactive),–
COc1cccc(N(C(=O)c2snc(C(N)=O)c2N)C(C(=O)NCC2CCCO2)c2ccc(F)cc2)c1 (stereo not given),-6.68% (inactive),–
COc1ccc(C=O)cc1OS(=O)(=O)c1ccccc1[N+](=O)[O-],11% (inactive),–
COc1cc(C=O)ccc1OS(=O)(=O)c1ccccc1[N+](=O)[O-],-9.17% (inactive),–
CN(C)c1ccc(/C=C/C(=O)c2ccccc2)cc1[N+](=O)[O-],7.8% (inactive),–
O=C1NC(=O)c2cc(Oc3ccc([N+](=O)[O-])cc3)ccc21,0.39% (inactive),–
CN(C)c1ccc(/C=N/N=C(N)N)cc1[N+](=O)[O-],-2.95% (inactive),–
O=C1Nc2ccccc2/C1=C/c1ccc([N+](=O)[O-])cc1,-15.7% (inactive),–
CC(C)(C)NC(=O)CN(C(=O)C1CSC(=O)C1)c1ccccc1F (stereo not given),-7.12% (inactive),–
O=C(O)c1ccc(NC(=O)c2cccc(C(=O)Nc3ccc(C(=O)O)cc3)n2)cc1,-1.63% (inactive),–
Cc1ncn(-c2ccccc2)c1-c1ccccc1,0% (inactive),–
CCN(CC)S(=O)(=O)c1ccc(OC)c(NS(=O)(=O)c2cccc(C(=O)O)c2)c1,7.95% (inactive),–
COC(=O)Cn1cc(C(=O)OC)c2ccccc21,-2.39% (inactive),–
CC(=O)n1cc(/C=C2/N=C(c3ccccc3)OC2=O)c2ccccc21,19.9% (inactive),–

Structure (SMILES),inhibition,inhibition (measured here: pilot screen replicate inhibition) [%]
CN=C1S/C(=C\c2cn(CC(=O)OC)c3ccccc23)C(=O)N1C,-17.1% (inactive),–
CC(=O)n1cc(CO)c2ccccc21,-0.72% (inactive),–
COc1ccc(/C=N/NC(=O)c2ccc(O)cc2O)cc1CSc1ccccn1,2.91% (inactive),–
CCOC(=O)c1c(NC(=O)CSc2nnnn2C)sc(C)c1C,-3.98% (inactive),–
Cc1ccc(C2NC(=S)N3C(c4ccc(C)cc4)NC(=S)N23)cc1 (stereo not given),-0.57% (inactive),–
CCn1c2ccccc2c2cc(NC(C)=O)ccc21,4.77% (inactive),–
COc1cccc(NC(=O)c2ccccc2-c2ccccc2C(=O)O)c1,-10.1% (inactive),–
CCn1c2ccccc2c2cc(NC(=O)c3ccccc3[N+](=O)[O-])ccc21,1.28% (inactive),–
CC(=O)Nc1ccc(-c2nc3cc(Cl)ccc3o2)cc1,0% (inactive),–
Cc1ccc(NC(=O)c2ccccc2-c2ccccc2C(=O)O)cc1C,-2.19% (inactive),–
O=C(O)c1ccccc1-c1ccccc1C(=O)Nc1cccc(-c2nc3ccccc3o2)c1,8.19% (inactive),–
COc1ccc(NC(=O)c2ccccc2-c2ccccc2C(=O)O)cc1,-8.51% (inactive),–
O=C(Nc1ccc2c(c1)C(=O)c1ccccc1-2)c1ccccc1,-0.39% (inactive),–
CCN(CC)S(=O)(=O)c1cccc(NC(=O)COC(=O)/C=C/c2cccs2)c1,-2.65% (inactive),–
O=C(O)C1CCN(C(=O)Cc2ccccc2)CC1,2.22% (inactive),–
c1ccc(C2CC(c3ccccc3)C(c3ccccc3)N2)cc1 (stereo not given),-3.92% (inactive),-2.44
CCCOc1ccccc1N/C(=N/c1nc(C)cc(C)n1)NC(=O)Nc1ccc(Cl)cc1,-4.07% (inactive),–
Oc1ccc(C[C@H]2CNCCN2CCc2cccc3ccccc23)cc1,6.4% (inactive),–
O=C(NCCCO)c1cc2ccccc2[nH]1,-9.54% (inactive),–
O=C1Nc2ccccc2C12NCCc1c2[nH]c2ccccc12 (stereo not given),6.48% (inactive),–
O=C(O)c1ccccc1-c1ccccc1C(=O)Nc1ccc2oc(=O)c3ccccc3c2c1,11.5% (inactive),–
O=C(O)c1ccccc1-c1ccccc1C(=O)Nc1ccc2c(c1)[nH]c(=O)c1ccccc12,9.14% (inactive),–
CCC(NS(=O)(=O)c1ccc(OC)cc1)C(=O)NCCc1ccccc1 (stereo not given),-3.31% (inactive),–
Cc1ccc(OCC(=O)Sc2ccc(C)cc2)cc1,-33.2% (inactive),–

Structure (SMILES),inhibition,inhibition (measured here: pilot screen replicate inhibition) [%]
CC1(C)[C@@H](O)CC[C@]2(C)[C@H]3C(=O)C=C4[C@@H]5C[C@@](C)(C(=O)O)CC[C@]5(C)CC[C@@]4(C)[C@]3(C)CC[C@@H]12,-0.73% (inactive),–
Cc1sc2ncnc(N3CCC(C(=O)Nc4sc5c(c4C(N)=O)CCC(C)C5)CC3)c2c1C (stereo not given),0% (inactive),–
Cc1cccc(CCNC(=O)CCc2nnc(CCc3ccccc3)o2)n1,-0.91% (inactive),–
CC(NC(=O)c1ccco1)C(=O)NC(C)c1cc(F)c(Cl)cc1Cl (stereo not given),-1.62% (inactive),–
COc1ccc(CC(=O)Nc2ccc(S(=O)(=O)N3CCOCC3)cc2)cc1,0% (inactive),–
O=C(COC(=O)c1ccc([N+](=O)[O-])o1)NCc1ccc2c(c1)OCO2,0% (inactive),–
O=C(O)c1cccc(-n2cccc2/C=N/O)c1,0% (inactive),–
O=C(O)c1cccc(-n2cccc2/C=C\[N+](=O)[O-])c1,0.75% (inactive),–
O=C(N/C(=C\c1cccnc1)C(=O)N1CCC(O)CC1)c1ccccc1,-1.67% (inactive),–
CC(=O)Nc1ccc(S(=O)(=O)NCCC(=O)OCC(=O)c2ccc(Br)cc2)cc1,-10.1% (inactive),–
CC(=O)NN1C(=O)/C(=C\c2ccc(Cl)cc2)SC1=S,1.78% (inactive),–
Cc1ccc(C)n1N1C(=O)/C(=C\c2ccc(Cl)cc2)SC1=S,6.92% (inactive),–
COc1ccc(-c2nc(CS(=O)CC(=O)NCc3ccc(F)cc3)c(C)o2)cc1 (stereo not given),-10.5% (inactive),–
COc1cc(C(=O)NCCC(c2ccccc2)c2ccccc2)cc(OC)c1OC,-9.51% (inactive),–
CC(=O)c1ccc(OC(=O)c2cccs2)cc1,-2.4% (inactive),–
CC1=NN(c2ccc(Br)cc2)C(=O)/C1=C/c1cccs1,22% (inactive),–
CC1=NN(c2ccccc2)C(=O)/C1=C/c1ccc[nH]1,-6.55% (inactive),–
CC1=NN(c2ccccc2)C(=O)/C1=C/N(C)C,2.35% (inactive),–
CCOc1cc(/C=C2/C(=O)N(c3ccccc3)N=C2C)ccc1OC(=O)c1cccs1,8.81% (inactive),–
CC1=NN(c2ccccc2)C(=O)/C1=C\c1cc(C)n(-c2ccccc2)c1C,-4.02% (inactive),–
CC1=NN(c2ccccc2)C(=O)/C1=C\c1sccc1C,3.11% (inactive),–
CC1=NN(c2ccccc2)C(=O)/C1=C/C=C/c1ccccc1,0.72% (inactive),–
